Compound activity deposited in PubChem by National Center for Advancing Translational Sciences (NCATS).
Sm TGR block – qHTS Assay for the Inhibitors of Schistosoma Mansoni Peroxiredoxins; Schistosoma mansoni thioredoxin glutathione reductase (TGR), Q962Y6; purified TGR, DTNB reduction, TNB absorbance 405 nm; Potency, µM (top dose mostly 114 µM), usual class: inhibitors; hit rate 3% among 360,000; AID 485364, 2010; further: nearly all actives have a fitted effect of over 60% in size
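Kinetic colorimetric format: TGR-catalysed, NADPH-driven DTNB reduction monitored via TNB absorbance. Enzyme dispensed at 20 nM; compound exposure 15 min at room temperature before reaction start.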
FBPA Giardia inh – qHTS Assay for Inhibitors of Fructose-1,6-bisphosphate Aldolase from Giardia Lamblia | purified Giardia FBPA | hit rate 0.71% among 290,000 | A8B2U2 | Potency, µM (top dose mostly 59.6 µM), usual class: inhibitors | AID 2451, 2010; further: nearly all actives have a fitted effect of over 55% in size
Target sequence (A8B2U2 whole entry, looked up): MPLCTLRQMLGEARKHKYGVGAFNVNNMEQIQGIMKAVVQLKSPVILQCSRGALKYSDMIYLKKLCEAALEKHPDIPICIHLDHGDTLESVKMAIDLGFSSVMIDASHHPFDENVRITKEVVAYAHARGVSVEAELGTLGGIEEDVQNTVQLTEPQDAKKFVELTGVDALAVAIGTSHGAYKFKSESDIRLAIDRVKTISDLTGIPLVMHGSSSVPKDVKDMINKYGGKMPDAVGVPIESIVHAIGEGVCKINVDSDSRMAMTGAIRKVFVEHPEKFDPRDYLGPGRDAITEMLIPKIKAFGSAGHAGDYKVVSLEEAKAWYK
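Giardia FBPA (40 nM reagent) was preincubated 10 min at RT with compound (up to 57.5 uM final), then substrate plus GAPDH/TPI/NAD/arsenate coupling system with diaphorase/resazurin was added; resorufin fluorescence (525/598 nm) was read after 20 min.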
Pf growth 48h – Primary qHTS for delayed death inhibitors of the malarial parasite plastid, 48 hour incubation | AID 504832, 2011 | Potency, µM (titrated, usually from 28.7 µM), hits mostly inhibitors | hit rate 5.9% among 310,000 | P. falciparum luciferase growth in erythrocytes, 48 h
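Firefly luciferase activity from engineered P. falciparum reports growth; inhibitors lower the luminescent signal. Cultures contained 2% hematocrit erythrocytes at 0.1% final parasitemia.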
Pf growth 96h – Primary qHTS for delayed death inhibitors of the malarial parasite plastid, 96 hour incubation | P. falciparum luciferase reporter growth, 96 h | hit rate 6.9% among 320,000 | AID 504834, 2011 | Potency, µM (doses to about 28.7 µM), hits mostly inhibitors
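96 h incubation, 37 C, 5% CO2, of luciferase-reporter P. falciparum-infected RBCs (2% hematocrit, 0.05% parasitemia final) with test compounds; endpoint luminescence.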
HCMV inh – qHTS Assay for inhibitors of the human cytomegalovirus (HCMV); HFF cells, HCMV-luciferase reporter, 72 h; stronger effect = lower value; activity change, negative = inhibition, % at 57.5 µM; hit rate 4.5% among 410,000; AID 1259415, 2018; in the data active means activity change below about -60%; inconclusive means no clear call, values can overlap the other calls; inactive means above about -39%
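Inhibition of viral replication was scored as loss of reporter luminescence in HFFs infected with HCMV-luciferase (MOI 1 PFU/cell) for 72 h; compounds tested at 2 doses, normalized to buffer and Salinomycin controls.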
A number is an active result; [ ] = another dose, or the depositor's remark. The list is not random: actives were taken first. Their share in the collection is about 14%. Unless noted, the call rests on the fitted dose curve; in most records, active means well fitted curve in the direction sought with a large enough effect; inconclusive means small, poorly fitted or top-dose-only effect, or another doubt; inactive means no such curve, though single readings can be large; an effect the other way counts as inactive or inconclusive.

How did Cc1ccc(C)c(NC(=O)CN2C(=O)C3CC=CCC3C2=O)c1 (stereo not given) do in these assays?
HCMV inh: inactive

How did COC(=O)c1cc(S(=O)(=O)Nc2cccc(-c3cnco3)c2)oc1C do in these assays?
Sm TGR block: inactive; FBPA Giardia inh: inactive; Pf growth 96h: inactive

How did COc1ccc(C(=O)/C=C/c2ccccc2)c(OC)c1 do in these assays?
Sm TGR block: inactive; FBPA Giardia inh: inactive; Pf growth 48h: inactive; Pf growth 96h: inconclusive; HCMV inh: -68

Results for COc1ccccc1N1CCN(Cc2cc(C)c(C)cc2O)CC1 ?
Sm TGR block: inactive; FBPA Giardia inh: inactive; Pf growth 96h: 0.329µM; HCMV inh: inactive

Results for COc1ccc(-n2c(CN3CCN(c4ccccc4)CC3)nc3ccc([N+](=O)[O-])cc3c2=O)c(OC)c1 ?
Sm TGR block: inconclusive; FBPA Giardia inh: inactive; Pf growth 96h: inactive; HCMV inh: -79

How did CC(C)NC(=O)CN1CCN(C(c2cc3ccccc3o2)c2nnnn2C(C)(C)C)CC1 (stereo not given) do in these assays?
HCMV inh: inactive

Results for CCCN(CC(=O)Nc1ccccc1OC)Cc1c(O)ccc2ccccc12 ?
Sm TGR block: 2µM; FBPA Giardia inh: inactive; Pf growth 48h: inactive; Pf growth 96h: inactive; HCMV inh: inactive

What do the screens show for `O=C(Nc1ccccc1F)C(=Cc1sc(N2CCOCC2)nc1-c1ccccc1)C(=O)Nc1ccccc1F`?
Sm TGR block: inactive; FBPA Giardia inh: inactive; Pf growth 48h: inconclusive; Pf growth 96h: inconclusive; HCMV inh: -69.9

What do the screens show for `COc1ccc(NC(=O)CSc2ncc(-c3ccc(F)cc3)n2Cc2ccco2)cc1`?
Sm TGR block: inactive; FBPA Giardia inh: inactive; Pf growth 48h: 14.7µM; Pf growth 96h: 11.7µM; HCMV inh: inactive

How did Nc1ccc(Nc2ccccc2)c(Cl)c1 do in these assays?
Sm TGR block: 11µM; FBPA Giardia inh: inactive; Pf growth 48h: inactive; HCMV inh: inactive

Results for CN1CCN(C2CCCCC2NS(=O)(=O)c2ccccc2)CC1 (stereo not given) ?
Sm TGR block: inactive; Pf growth 48h: inactive; Pf growth 96h: inconclusive; HCMV inh: inactive

What do the screens show for `O=C(Cn1cnc2ccccc2c1=O)NCCC(=O)Nc1ccc(F)cc1`?
Sm TGR block: inactive; FBPA Giardia inh: inactive; Pf growth 48h: inactive; Pf growth 96h: inactive; HCMV inh: inactive

How did O=C(Nc1c2c(nn1-c1ccc(F)cc1)CS(=O)C2)c1ccc2c(c1)OCO2 (stereo not given) do in these assays?
Sm TGR block: inactive; Pf growth 48h: inactive; Pf growth 96h: inactive; HCMV inh: inactive

Results for Cc1[nH]c2ccccc2c1C(O)c1ccncc1 (stereo not given) ?
Sm TGR block: 25µM; FBPA Giardia inh: inactive; Pf growth 48h: inactive; Pf growth 96h: inactive; HCMV inh: inactive

Results for Cc1ccc2c(c1)c1c3n2CCN(C(=O)CCl)C3CCC1 (stereo not given) ?
Sm TGR block: 22.4µM; FBPA Giardia inh: inactive; Pf growth 48h: inconclusive; Pf growth 96h: inconclusive; HCMV inh: inactive

Results for Cc1cc(=O)oc2cc(OCC(=O)c3ccccc3)ccc12 ?
Sm TGR block: inactive; FBPA Giardia inh: inactive; Pf growth 48h: inactive; Pf growth 96h: 6.57µM; HCMV inh: inactive

What do the screens show for `COC(=O)C1=C(C)N(Cc2ccco2)C(=O)C1`?
Sm TGR block: 18µM; FBPA Giardia inh: inactive; Pf growth 48h: inactive; Pf growth 96h: inactive; HCMV inh: inactive

How did CCn1c(SCC(N)=O)nc2sc3c(c2c1=O)CCN(C)C3 do in these assays?
Sm TGR block: inconclusive; FBPA Giardia inh: inactive; Pf growth 48h: 1.3µM; Pf growth 96h: inconclusive; HCMV inh: inactive

Results for O=C1c2sc3nc4n(c(=O)c3c2CCC1Br)CCCCC4 (stereo not given) ?
Sm TGR block: inconclusive; FBPA Giardia inh: 20µM; Pf growth 48h: inconclusive; Pf growth 96h: 9.3µM; HCMV inh: inactive

How did CSCCC(C(=O)NCc1ccccc1)n1c(C2CCN(C(C)=O)CC2)nc2ccccc21 (stereo not given) do in these assays?
HCMV inh: inactive

Results for N#Cc1nc(-c2ccc(OCc3ccccc3Cl)cc2)oc1NCCCn1ccnc1 ?
Sm TGR block: inactive; FBPA Giardia inh: inactive; Pf growth 48h: 1.7µM; Pf growth 96h: inactive

Results for COc1ccccc1N1CCN(C2CCCN(C(=O)CC(F)(F)F)C2)CC1 (stereo not given) ?
Sm TGR block: inactive; FBPA Giardia inh: inactive; Pf growth 48h: inactive; Pf growth 96h: inactive; HCMV inh: inactive
